# Assay results from PubChem BioAssay (NCATS).
# Results filed as inconclusive are left out. A call without a number means that no potency is given here. Values without a mark were called inactive. Activity calls are given as the source filed them. The call rests on the fitted dose curve; in most records, active means well fitted curve in the direction sought with a large enough effect; inconclusive means small, poorly fitted or top-dose-only effect, or another doubt; inactive means no such curve, though single readings can be large; an effect the other way counts as inactive or inconclusive.
# Assays:
# [1] = qHTS of pediatric cancer cell lines to identify multiple opportunities for drug repurposing: Primary screen for A673 cells (AID 1347092); further: nearly all actives have a fitted effect of over 45% in size
# How it was run: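 Luminescence from CellTiter-Glo, taken after 15 min at room temperature, served as the proxy for metabolically active cells following 48 h treatment. Both potency and efficacy were taken from curves fitted to the titration data.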
# [2] = qHTS of pediatric cancer cell lines to identify multiple opportunities for drug repurposing: Primary screen for SK-N-MC cells (AID 1347093)
# How it was run: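 Metabolically active cells were quantified by ATP-dependent luminescence (CellTiter-Glo, 15 min at room temperature) following 48 h treatment. Cells had been plated at 500-1,000 per well and settled for 5 h beforehand.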
# [3] = qHTS of pediatric cancer cell lines to identify multiple opportunities for drug repurposing: Primary screen for BT-37 cells (AID 1347094)
# How it was run: (§1)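 Cells plated at 500-1,000/well in growth medium, compounds added after 5 h. MIPE tested at 11 points (from 0.78 nM), NPC at 8 points (from 0.59 nM). CellTiter-Glo luminescence after 48 h; concentration-response curves from primary screen.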
# [4] = qHTS of pediatric cancer cell lines to identify multiple opportunities for drug repurposing: Primary screen for NB-EBc1 cells (AID 1347095)
# How it was run: as §1
# [5] = qHTS of pediatric cancer cell lines to identify multiple opportunities for drug repurposing: Primary screen for U-2 OS cells (AID 1347096); further: nearly all actives have a fitted effect of over 50% in size
# How it was run: (§2)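 Viability after 48 h compound treatment at 37C, 500-1,000 cells/well, read as ATP luminescence with CellTiter-Glo. Primary screens used 11-point (MIPE, 0.78 nM-46 µM) or 8-point (NPC, 0.59 nM-46 µM) final concentrations; follow-up screens used 11-point dilutions.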
# [6] = qHTS of pediatric cancer cell lines to identify multiple opportunities for drug repurposing: Primary screen for Saos-2 cells (AID 1347097); further: nearly all actives have a fitted effect of over 40% in size
# How it was run: as §1
# [7] = qHTS of pediatric cancer cell lines to identify multiple opportunities for drug repurposing: Primary screen for SK-N-SH cells (AID 1347098); further: nearly all actives have a fitted effect of over 65% in size
# How it was run: (§3)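 Cells (500-1,000/well) rested 5 h, then received compounds for 48 h; metabolically active cells were measured by CellTiter-Glo luminescence. Final concentrations spanned up to 46 µM (MIPE, 11-point) or 0.59 nM-46 µM (NPC, 8-point) in primary screens, 11-point in follow-ups.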
# [8] = qHTS of pediatric cancer cell lines to identify multiple opportunities for drug repurposing: Primary screen for NB1643 cells (AID 1347099); further: nearly all actives have a fitted effect of over 50% in size
# How it was run: as §1
# [9] = qHTS of pediatric cancer cell lines to identify multiple opportunities for drug repurposing: Primary screen for LAN-5 cells (AID 1347100)
# How it was run: as §2
# [10] = qHTS of pediatric cancer cell lines to identify multiple opportunities for drug repurposing: Primary screen for BT-12 cells (AID 1347101); further: nearly all actives have a fitted effect of over 25% in size
# How it was run: as §3
# Potency means the concentration at half of the fitted maximal effect.
Compound,Potency [1],Potency [2],Potency [3],Potency [4],Potency [5],Potency [6],Potency [7],Potency [8],Potency [9],Potency [10]
C[C@H](NCc1ccc(OCc2cccc(F)c2)cc1)C(N)=O,5.9 µM (active),2.64 µM (active),19.3 µM (active),10.5 µM (active),18.7 µM (active),16.6 µM (active),30.4 µM (active),14.8 µM (active),–,–
CCCCCCCCCCCCCCCC(=O)OC[C@@H](NC(=O)C(Cl)Cl)[C@H](O)c1ccc([N+](=O)[O-])cc1,inactive,inactive,inactive,inactive,inactive,inactive,inactive,inactive,inactive,inactive
CCc1ccc(C(=O)Nc2cc(CN3CCN(C)CC3)cc(C(F)(F)F)c2)cc1C#Cc1cnc2ccnn2c1,9.35 µM (active),1.87 µM (active),24.3 µM (active),11.8 µM (active),23.5 µM (active),14.8 µM (active),24.1 µM (active),1.18 µM (active),7.43 µM (active),27.3 µM (active)
C#CCC(Cc1cnc2nc(N)nc(N)c2n1)c1ccc(C(=O)N[C@@H](CCC(=O)O)C(=O)O)cc1 (some centres undefined),0.0296 µM (active),0.0235 µM (active),0.0544 µM (active),0.372 µM (active),inactive,inactive,–,–,–,–
C=C1C[C@@]2(O)O[C@@]3(C[C@H]2C(C)C)[C@H](C)CC[C@H]13,inactive,inactive,inactive,inactive,inactive,inactive,inactive,inactive,–,–
COc1cc(OC)cc(-c2ccc3ncc4ccc(=O)n(-c5ccc(N6CCNCC6)c(C(F)(F)F)c5)c4c3c2)c1,0.935 µM (active),1.32 µM (active),15.3 µM (active),3.72 µM (active),14.8 µM (active),13.2 µM (active),7.64 µM (active),11.8 µM (active),2.64 µM (active),19.3 µM (active)
CC(C)(C)[N+]([O-])=Cc1ccc(S(=O)(=O)O)cc1S(=O)(=O)O,inactive,inactive,inactive,inactive,inactive,inactive,inactive,inactive,inactive,inactive
CCN(CC)CCNC(=O)c1c(C)[nH]c(C=C2C(=O)Nc3ccc(F)cc32)c1C,5.4 µM (active),1.08 µM (active),17.7 µM (active),7.62 µM (active),21.5 µM (active),4.29 µM (active),22.1 µM (active),38.2 µM (active),4.29 µM (active),44.4 µM (active)
Nc1nc(=O)n([C@H]2CSC(CO)O2)cc1F (some centres undefined),inactive,inactive,inactive,inactive,inactive,inactive,inactive,inactive,inactive,–
Cc1cnc(Nc2ccc(N3CCN(C)CC3)cc2)nc1Nc1cccc(S(=O)(=O)NC(C)(C)C)c1,1.18 µM (active),1.05 µM (active),21.7 µM (active),1.87 µM (active),inactive,4.69 µM (active),3.04 µM (active),3.72 µM (active),0.743 µM (active),21.7 µM (active)
N#Cc1cc(NC(=O)Nc2nnc(-c3ccncc3)s2)ccc1-c1cn[nH]c1,inactive,inactive,inactive,inactive,inactive,inactive,–,–,inactive,inactive
C=C1CCC2[C@](C)(CO)C(O)CC[C@]2(C)C1CC=C1C(=O)OCC1O (some centres undefined),inactive,inactive,inactive,inactive,inactive,–,inactive,inactive,–,–
CC(C=CC1=C(C)CCCC1(C)C)=CC=CC(C)=CC(=O)Nc1ccc(O)cc1,2.7 µM (active),3.82 µM (active),17.7 µM (active),3.4 µM (active),42.9 µM (active),27 µM (active),55.5 µM (active),17.1 µM (active),3.4 µM (active),12.5 µM (active)
CNC(=O)c1ccc(Nc2cc(Nc3ccccc3S(=O)(=O)C(C)C)c3cc[nH]c3n2)nc1,2.35 µM (active),0.743 µM (active),7.69 µM (active),1.48 µM (active),18.7 µM (active),1.66 µM (active),4.82 µM (active),5.26 µM (active),–,4.85 µM (active)
CCCCC(=O)O[C@]1(C(=O)CO)[C@@H](C)C[C@H]2[C@@H]3CCC4=CC(=O)C=C[C@]4(C)[C@@]3(F)[C@@H](O)C[C@@]21C,inactive,inactive,inactive,inactive,inactive,–,inactive,inactive,inactive,inactive
CC(=O)OCC(=O)[C@@]12N=C(C)O[C@H]1C[C@H]1[C@@H]3CCC4=CC(=O)C=C[C@]4(C)[C@@H]3[C@@H](O)C[C@@]12C,inactive,inactive,inactive,inactive,inactive,inactive,inactive,inactive,inactive,inactive
